aSyn yeast rescue – qHTS of alpha-syn Inhibitors: NCGC Sytravon Library Screen; S. cerevisiae alpha-synuclein toxicity rescue, BacTiter-Glo growth, 24 h; Potency, µM (top dose mostly 46.1 µM), usual class: activators; 0.02% of 94,000 active; AID 1347070, 2019; active = well fitted activation curve with a large enough effect; also: 0% is about no effect
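Growth restoration measured by BacTiter-Glo luminescence after 24 hr at 30 deg C; alpha-synuclein yeast, raffinose-pregrown to mid-log, were added at OD600=0.02 in galactose medium onto pinned compounds.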
* marks the source's active call; other numbers are inactive results; i = inactive. This is one part of a sample in which hits are shown more often than they occur. Potency is read from the fitted curve at half-maximal effect.

SMILES	aSyn yeast rescue
Cc1cccc(CN2C(=O)CN=C(c3ccccc3)c3cc(Cl)ccc32)c1	i
Cc1ccc(-c2nc(CN3C(=O)CN=C(c4ccccc4Cl)c4cc(Cl)ccc43)c(C)o2)cc1	i
Nc1c(C(=O)Nc2ccc(OC(F)(F)F)cc2)sc2nc3c(cc12)N1CCC3CC1	i
O=C1CN=C(c2ccccc2)c2cc(Cl)ccc2N1Cc1ccc(Cl)cc1	i
CCc1cccc(NC(=O)CN2C(=O)CN=C(c3ccccc3F)c3cc(Cl)ccc32)c1	20µM*
